Reference: ChEMBL document CHEMBL3988442, “University of Dundee, Small-Polar-MMV Screening Library” (2021)
The whole screen tested about 48,000 compounds, of which about 13,000 (27%) showed an effect of 50% or more. The list shows a part of the results.

System: Wolbachia pipientis
Assay: Anti-Wolbachia Cell-Based Screen
Format: functional
Parameters: scale not given: in the data most compounds retested in dose-response had high values
Conditions: 5 µM

| Structure (SMILES) | Percent Effect [%] |
| --- | --- |
| CO[C@H]1CN(Cc2ccc(F)c(F)c2)C[C@@]12CCCO2 | 125.7 |
| Cn1ccc(CN2CCC(CC(=O)N3CCCC3)CC2)cc1=O | 63.9 |
| Cc1ccn(-c2ccc(N3CCCN(Cc4ccccc4)CC3)nn2)n1 | 1.996 |
| Cc1cc(C)nc(CNC(=O)C(c2cccnc2)N2CCOCC2)n1 (stereo not given) | 12.66 |
| Cn1ccc(CNC(=O)Nc2ccc(S(=O)(=O)C(F)F)cc2)c1 | -20.88 |
| Cc1cnccc1CN1CC[C@@](C)(O)[C@H](Oc2cccc(F)c2)C1 | 113.3 |
| CCCc1nnc(N(C)CC2CCCN(CC)C2)o1 (stereo not given) | -14.65 |
| COc1ccc(-c2cc(C3CCOC3)c(C#N)c(N)n2)cn1 (stereo not given) | -5.09 |
| COc1ccc(CC(=O)N2CCC[C@@H](N)[C@@H]2c2ccccc2F)cc1.Cl | 65.32 |
| Cc1cc(-c2cnn(CCNC(=O)CCn3cccn3)c2C2CC2)on1 | 139.3 |
| CN1CCN(Cc2cn3c(n2)CN(C(=O)c2cccn2C)CC3)CC1.O=C(O)C(F)(F)F.O=C(O)C(F)(F)F | 2.395 |
| COc1cccc(N2CCN(C(=O)[C@H](O)C3CCCCC3)CC2=O)c1 | -19.32 |
| CCN1CCNC(=O)C12CCN(S(=O)(=O)c1ccc(F)cc1)CC2 | -6 |
| COc1ccccc1CC(=O)NS(=O)(=O)c1cncc(Br)c1 | 1.416 |
| Cc1ccc(CNC(=O)NC2CCCN(c3ncccn3)C2)n1C (stereo not given) | 7.079 |
| CC1Oc2ccc(S(=O)(=O)NCCCn3ccnc3)cc2NC1=O (stereo not given) | -3.003 |
| c1cc2n(n1)CC(CNCc1ccc(OCC3CC3)nc1)CN2 (stereo not given) | 1.128 |
| Cn1nc(C2CCNCC2)c2c(C(=O)NC3CC3)cc(C3CC3)nc21 | 128.7 |
| Cc1cnn(CC2CCCCN2C(=O)c2cccnc2N(C)C)c1 (stereo not given) | 94.82 |
| Cc1nc(C)c(C(=O)N2CCC(Nc3cccnc3)CC2)s1 | 6.028 |
| COc1c(CNCc2nnc3n2CCCCC3)c(C(C)C)nn1C.Cl | 3.985 |
| CCN(C)Cc1cccc(CNC(=O)CSCc2ccncc2)c1 | 124.3 |
| CN1CCCN(c2cnn(Cc3ccc(C(C)(C)C)cc3)c(=O)c2)CC1 | 10.83 |
| CC(C)c1nc(C2CCCN2CCc2ccccn2)no1 (stereo not given) | 92.65 |
| Clc1cnccc1N1CCCOCC1 | 1.077 |

| Structure (SMILES) | Percent Effect [%] |
| --- | --- |
| CCNC(=O)NC1CCCN(c2ccc(C)cc2)C1=O (stereo not given) | -8.82 |
| O=S1(=O)C[C@@H]2[C@H](C1)N(Cc1nc3ccccc3[nH]1)CCN2CC1CC1 | 0.3251 |
| Cn1cc(N2CCCC(NCc3cccc4c3OCCCO4)C2)cn1 (stereo not given) | 5.522 |
| CSCc1noc(Cn2ncn3cccc3c2=O)n1 | 40.19 |
| CCS(=O)(=O)N1CC[C@H]2O[C@H](c3nnc(C)o3)CC[C@H]21 | -2.674 |
| O=C(O)C1(O)CCN(c2ccc3cccc(Cl)c3n2)CC1 | 102.6 |
| Cc1ccc(CN2CC[C@H]3[C@H]2CCN3S(C)(=O)=O)s1.O=C(O)C(F)(F)F | -3.604 |
| O=c1[nH]c(-c2ccncc2)ncc1-c1ccnc(N2CCOCC2)n1 | 98.38 |
| COCCN1CCC(N(Cc2noc(C3CC3)n2)C(C)=O)C1 (stereo not given) | 0.8027 |
| CCOCc1nc2c(c(N3CC=CC3)n1)CCN(CC1CC1)CC2 | -17.04 |
| O=C(O)C(F)(F)F.OCCOCc1nnn2c1CN(c1ncccn1)CCC2 | 8.15 |
| CN(C)C(=O)c1cccc(CNc2ccc(C#N)cn2)c1 | 29.09 |
| CC(C)c1nc(-c2cc(C(=O)N3CCN(C)CC3)c3ccccn23)cs1.O=C(O)C(F)(F)F | -39.55 |
| CCN(CC)C(=O)Cn1c(=O)n(Cc2ccco2)c2ncccc21 | 92.26 |
| CCC(NC(=O)c1nn(C)cc1C(=O)O)c1ccccc1 (stereo not given) | 82.78 |
| Cc1ccc2c(c1)C1(CCN(S(C)(=O)=O)CC1)CN2C(=O)N(C)C | 0.4399 |
| CC(=O)Nc1nc(C2CCN(C(C)C)CC2)cs1 | 119.6 |
| CN(C)C(=O)CS(=O)(=O)Cc1cc(Cl)c2c(c1)OCCCO2 | -2.577 |
| CC(C)(O)CSCCNC(=O)c1cc(F)ccc1F | 5.192 |
| O=C(NC1CCCCC1)N1CCn2c(nnc2C2CCCN2)C1 (stereo not given) | 120.9 |
| O=C(Cc1ccsc1)NCCc1ccoc1 | -2.885 |
| Cc1nc(C)c(CN2CCOC(CN(C)c3cccnn3)C2)s1 (stereo not given) | -0.1768 |
| Cc1nc(NC(=O)C(C)N2CCN(c3ccccc3F)CC2)sc1C (stereo not given) | 2.631 |
| Cc1nncn1CCNC(=O)C(C)(C)c1cccc(Cl)c1 | -9.762 |
| CCNc1ncc(CN2C[C@H](C3CC3)[C@@H](N)C2)cn1 | -8.073 |

| Structure (SMILES) | Percent Effect [%] |
| --- | --- |
| Cc1ccsc1CNc1ccc(C(=O)N2CCNC(=O)C2)cn1 | -3.195 |
| CC1=C[C@@H](CC#N)[C@H](C(C)C)C[C@H]1CC(=O)N1CCN(C)CC1 | 13.63 |
| Cc1n[nH]c(C)c1NC(=O)CN1CCc2c(nc(C3CC3)n2C)C1 | 10.04 |
| CC(=O)c1ccc(C(=O)NCc2ccnc(N(C)C)n2)cc1 | -2.815 |
| CCn1ncc(S(=O)(=O)N2CCCC3(CC=CNC3=O)C2)c1C (stereo not given) | 120.2 |
| CCNC(=O)c1ccnc(N2CCCC(COc3ccccc3C)C2)c1 (stereo not given) | 3.224 |
| Cc1cc(NC(=O)CN(C)C2CCCN(c3cccnn3)C2)n(C)n1 (stereo not given) | -4.115 |
| O=C(c1cscn1)N1CC[C@@H]2[C@@H]1CCN2c1ccccn1 | -2.894 |
| Cc1c(C(=O)NCC(F)(F)F)nnn1-c1ccccc1Cl | -14.83 |
| Cn1nc(C2CCCC2)c(-c2ccc3c(c2)OCO3)c1N | -8.229 |
| Cc1cccc(CN2C(=O)CO[C@@H]3CN(CCO)C[C@H]32)c1.O=C(O)C(F)(F)F | 23.75 |
| Cc1ccc(=O)n(CC2(O)CCN(Cc3ccoc3)CC2)n1 | 91.7 |
| CNC(=O)C1CCN(c2cc(C3CCNCC3)nc(C)n2)C1 (stereo not given) | 9.34 |
| CC(C)N1CCCC2(CCN(C(=O)CCCn3cccn3)C2)C1=O (stereo not given) | -14.27 |
| O=C(NCCCO)Nc1cccc(C[S+]([O-])Cc2ccccc2)c1 (stereo not given) | -4.621 |
| COCCOc1ccc(Cl)c(C(=O)N2CCN(CCO)CC2)n1 | 97.38 |
| CCOCCNC(=O)[C@@H]1CCCN1c1nccc(Nc2ccccc2)n1 | 123.1 |
| Cc1ccc(CNCCOc2ccc(S(C)(=O)=O)cc2)cc1 | 14.5 |
| CN(Cc1cnn(C)c1)C(=O)NC1CCN(Cc2ccccn2)CC1 | -4.519 |
| Cc1ccc([C@]2(O)CC[C@H]3CN(Cc4cccc(F)c4F)C[C@H]32)nc1.O=C(O)CC(O)(CC(=O)O)C(=O)O | 118 |
| COc1cccc(CN2CC3(CCNCC3)CCC2=O)c1OC | -5.805 |
| CC(C)c1nn(C)c(N(C)C)c1CNCc1ccc2c(c1)OCO2 | -1.149 |
| CC1=C(C#N)C(=O)NC(=O)/C1=C\c1c(C)nn(-c2ccc(C)cc2)c1O | 117.9 |
| Cn1c(CO[C@H]2CN(S(C)(=O)=O)C[C@H]2F)nc2ccccc21 | 0.03029 |
| COC(=O)c1ccc(NC(C)c2ccc3c(c2)NC(=O)CO3)nn1 (stereo not given) | 109.1 |

| Structure (SMILES) | Percent Effect [%] |
| --- | --- |
| CCN1CCN(C)C2(CCN(Cc3ccsc3)CC2)C1=O.O=C(O)C(F)(F)F.O=C(O)C(F)(F)F | 94.35 |
| Cc1cccc(C(=O)Nc2ccc(OC3CCOCC3)c(C)c2)n1 | 4.017 |
| Oc1cccc(CN2CCN(C3CCc4ccccc4C3)CC2)c1 (stereo not given) | 111.6 |
| Cc1ncc(C(=O)N2C[C@H](CO)C[C@H](CN3CCOCC3)C2)c(=O)[nH]1 | -13.12 |
| COc1ccc(F)c(CN2CCCC(O)(CNCc3ncc[nH]3)C2=O)c1 (stereo not given) | 0.3473 |
| Cc1ccc(N2CCCC(NCc3ccncc3)C2)nn1 (stereo not given) | 1.645 |
| COc1cc(CNC(=O)Nc2nnc(C3CC3)s2)ccc1O | -2.048 |
| O=C(NCCCN1CCOCC1)C(OC1CCCC1)c1ccccc1 (stereo not given) | -5.979 |
| Cc1cc(C(=O)NS(=O)(=O)Cc2ccon2)c(C)n1C(C)C | 19.94 |
| Cc1ccc(Sc2ccc(CN3CCC4(CCCNC4=O)C3)o2)cc1 (stereo not given) | 5.94 |
| Cc1cnc(-c2nc(O)c3c(n2)CN(C(=O)CC2CCCC2)CC3)cn1 | 148.5 |
| Cc1nc2ccccn2c1CN1C[C@@H](CN(C)CCO)[C@@H](CO)C1 | -4.106 |
| O=C1OCCN1CCc1nc(-c2cc3c4c(c2)CC(=O)N4CCC3)cs1 | -4.599 |
| CN(C)C(=O)N1CC[C@]2(O)CCN(C(=O)c3ccc(C#N)nc3)C[C@@H]2C1 | 0.1052 |
| Cc1cccc(CN2CCc3onc(CO)c3C2)n1.O=C(O)C(F)(F)F | 107.8 |
| CCn1cc(S(=O)(=O)N2CCN(S(=O)(=O)c3ccc(Br)s3)CC2)c(C)n1 | 110.7 |
| Cn1cc(CN2CC[C@@H]3[C@@H]2CCN3Cc2ccc3c(c2)OCO3)cn1.O=C(O)C(F)(F)F.O=C(O)C(F)(F)F | -8.648 |
| COc1cc(Br)cc(CNC2CCCNC2=O)c1O (stereo not given) | -10.61 |
| CN1CCN(C(=O)C[C@@H]2COC[C@H]3CN(c4ccncn4)C[C@@H]23)CC1 | -4.365 |
| O=C(Cn1c(=O)n(Cc2ccco2)c2ncccc21)NC1CC1 | 115.8 |
| Cc1noc(C)c1CS(=O)(=O)CC(=O)NCCc1cccs1 | 0.1957 |
| CCCOc1ccc(CNC(=O)N2CCC(C(N)=O)C2)cc1 (stereo not given) | 0.5279 |
| CCCc1noc(CNC2CCCN(Cc3noc(C4CC4)n3)C2)n1 (stereo not given) | 116.1 |
| O=C1C[C@H]2CC[C@@H](CN1)N2C(=O)CCc1ccc2c(c1)OCO2 | 96.79 |
| CCCc1cc(N2CCCCC2Cn2cc(C)cn2)n2ncnc2n1 (stereo not given) | -0.9521 |
